In experiment [1] the target is Estrogen receptor (Homo sapiens) (UniProt P03372). As to the kind of experiment: qHTS assay to identify small molecule agonists of the estrogen receptor alpha (ER-alpha) signaling pathway in the presence of an antagonist (AID 1259383). Further: nearly all actives have a fitted effect of over 15% in size. Further: potency means the concentration at half of the fitted maximal effect. On activation: top concentration of the series differs between compounds. The method, boiled down:
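VM7Luc4E2 cells express endogenous full-length ER-alpha with an ERE-luciferase reporter and were hormone-deprived for 5 days. Compounds at 15 concentrations were added with 10.0nM ICI-182,780 for 22hr at 37C. Luminescence was read with ONE-Glo.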
(qHTS replaces the single test concentration by a dilution series.)

Experiment [2] can be described thus: qHTS assay to identify small molecule agonists or antagonists of the thyroid stimulating hormone receptor (TSHR) signaling pathway - wild type cell line counter screen (AID 1259384). The method, boiled down:
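Wild-type HEK293 cells were plated 18 h at 37 C/5% CO2, pin-dosed with compound plus Ro20-1724 medium, held 30 min at room temperature, then given cAMP-d2 and anti-cAMP-cryptate; fluorescence was read after 1 h. Fifteen concentrations, triplicate.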

The target in experiment [3] is Thyrotropin receptor (Homo sapiens) (UniProt P16473). As to the kind of experiment: qHTS assay to identify small molecule antagonists of the thyroid stimulating hormone receptor (TSHR) signaling pathway (AID 1259385). Further: nearly all actives have a fitted effect of over 20% in size. The method, boiled down: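 TSHR-HEK293 cells were plated and held 18 h at 37C/5% CO2, then given compound plus Ro20-1724 and stimulated with TSH at 1.5 ng/mL final. After 30 min at room temperature, cAMP was detected with cAMP-d2/anti-cAMP-cryptate (1 h) by fluorescence.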

A short description of experiment [4]: qHTS assay to identify small molecule agonists of the estrogen receptor alpha (ER-alpha) signaling pathway in the presence of an antagonist - cell viability counter screen (AID 1259386; active means well fitted curve in the direction sought with a large enough effect in the repeat runs; an effect the other way counts as inactive or inconclusive;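 further: series mostly up to about 92 µM; cells exposed to compounds for 22 h at 37 °C before the viability read; nearly all actives have a fitted effect of over 30% in size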). The essentials:
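Cell viability in VM7Luc4E2 cells (endogenous full-length ER-alpha) measured by CellTiter-Fluor fluorescence in the same wells as the luciferase screen. Cells pre-cultured 5 days in charcoal-stripped serum, then treated 22 h with compounds at 15 concentrations plus 10.0nM ICI-182,780.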

The target of experiment [5] is Progesterone receptor (Homo sapiens) (UniProt P06401). The experiment in a line: qHTS assay to identify small molecule agonists of the progesterone receptor (PR) signaling pathway (AID 1346784). Further: nearly all actives have a fitted effect of over 30% in size. The essentials:
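Compounds were tested for PR agonism in HEK 293T cells bearing a beta-lactamase gene under UAS control. Treatment lasted 16 hr at 37C; signal came from fluorescence of a FRET substrate.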

Experiment [6] shares this target. The experiment in a line: qHTS assay to identify small molecule antagonists of the progesterone receptor (PR) signaling pathway (AID 1346795; active means well fitted inhibition curve with a large enough effect in the signal ratio in the repeat runs, not every such curve was filed as active; the % refers to the signal ratio). The method, boiled down:
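In HEK293T cells bearing the PR-UAS-bla reporter, compound effects on promegestone-driven (1 nM) beta-lactamase expression are assessed after 16 hr using a fluorescent FRET substrate incubated 2 hr at room temperature.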

Experiment [7] is described as follows: qHTS assay to identify small molecule antagonists of the progesterone receptor (PR) signaling pathway - cell viability counter screen (AID 1346798; active means well fitted curve in the direction sought with a large enough effect in the repeat runs; an effect the other way counts as inactive or inconclusive; further: series mostly up to about 92 µM; nearly all actives have a fitted effect of over 50% in size). The essentials:
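Following a 4 hr attachment, PR-UAS-bla HEK293T cells in charcoal-stripped FBS medium were exposed to compounds with R5020 for 16 hr; CellTiter-Glo was added and luminescence read after 30 min at room temperature.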

Experiment [8] can be described thus: qHTS assay to identify small molecule agonists of the progesterone receptor (PR) signaling pathway - cell viability counter screen (AID 1346799). Further: nearly all actives have a fitted effect of over 45% in size. The essentials:
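Here, 3,000 PR-UAS-bla HEK293T cells per well were treated with compounds for 16 hr after a 6 hr preincubation at 37C and 5% CO2; cell viability is the CellTiter-Glo luminescence signal.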

A short description of experiment [9]: qHTS assay to identify small molecule antagonists of the TGF-beta/Smad signaling pathway - cell viability counter screen (AID 1346824; active means well fitted curve in the direction sought with a large enough effect in the repeat runs; an effect the other way counts as inactive or inconclusive; further: nearly all actives have a fitted effect of over 50% in size). The essentials:
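SBE-bla HEK 293T cells were plated overnight at 37 C, then given compounds in DMSO plus TGF-beta1 (added as 0.25 ng/mL solution) for 5 hr. After the bla read, CellTiter-Glo was added to the same wells and luminescence read after 30 min at room temperature.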

Experiment [10] can be described thus: qHTS assay to identify small molecule agonists of the TGF-beta/Smad signaling pathway - cell viability counter screen (AID 1346829; active means well fitted curve in the direction sought with a large enough effect in the repeat runs; an effect the other way counts as inactive or inconclusive; further: top concentration of the series differs between compounds; nearly all actives have a fitted effect of over 45% in size). The essentials:
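Here the cytotoxicity of library compounds is measured in SBE-bla HEK 293T cells treated for 5 hr, using CellTiter-Glo added to wells already read for the beta-lactamase reporter.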

Values without a mark were called inactive. Records with an inconclusive call do not appear. Active and inactive are the calls of the source. Unless noted, the call rests on the fitted dose curve.
On the % scale 0 is the no-effect control and ±100 the full control effect.

Estrogen receptor (Homo sapiens), sequence (P03372 whole entry, looked up): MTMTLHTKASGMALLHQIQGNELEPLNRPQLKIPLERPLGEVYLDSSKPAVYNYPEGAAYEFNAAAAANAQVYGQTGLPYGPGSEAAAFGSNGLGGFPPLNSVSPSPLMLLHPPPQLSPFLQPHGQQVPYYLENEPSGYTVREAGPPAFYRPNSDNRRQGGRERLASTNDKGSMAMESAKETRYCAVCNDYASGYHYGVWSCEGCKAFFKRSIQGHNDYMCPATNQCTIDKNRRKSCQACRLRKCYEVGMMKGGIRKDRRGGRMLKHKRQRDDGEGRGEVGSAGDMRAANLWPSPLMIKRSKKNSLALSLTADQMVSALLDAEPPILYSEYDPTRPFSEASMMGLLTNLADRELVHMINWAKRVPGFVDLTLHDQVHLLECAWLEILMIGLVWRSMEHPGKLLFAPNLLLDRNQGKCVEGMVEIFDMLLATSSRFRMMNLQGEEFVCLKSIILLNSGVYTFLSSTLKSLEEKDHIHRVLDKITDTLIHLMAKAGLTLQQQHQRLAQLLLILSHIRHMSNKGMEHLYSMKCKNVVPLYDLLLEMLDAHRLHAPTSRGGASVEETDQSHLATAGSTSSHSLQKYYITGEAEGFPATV
Progesterone receptor (Homo sapiens), sequence (P06401 whole entry, looked up): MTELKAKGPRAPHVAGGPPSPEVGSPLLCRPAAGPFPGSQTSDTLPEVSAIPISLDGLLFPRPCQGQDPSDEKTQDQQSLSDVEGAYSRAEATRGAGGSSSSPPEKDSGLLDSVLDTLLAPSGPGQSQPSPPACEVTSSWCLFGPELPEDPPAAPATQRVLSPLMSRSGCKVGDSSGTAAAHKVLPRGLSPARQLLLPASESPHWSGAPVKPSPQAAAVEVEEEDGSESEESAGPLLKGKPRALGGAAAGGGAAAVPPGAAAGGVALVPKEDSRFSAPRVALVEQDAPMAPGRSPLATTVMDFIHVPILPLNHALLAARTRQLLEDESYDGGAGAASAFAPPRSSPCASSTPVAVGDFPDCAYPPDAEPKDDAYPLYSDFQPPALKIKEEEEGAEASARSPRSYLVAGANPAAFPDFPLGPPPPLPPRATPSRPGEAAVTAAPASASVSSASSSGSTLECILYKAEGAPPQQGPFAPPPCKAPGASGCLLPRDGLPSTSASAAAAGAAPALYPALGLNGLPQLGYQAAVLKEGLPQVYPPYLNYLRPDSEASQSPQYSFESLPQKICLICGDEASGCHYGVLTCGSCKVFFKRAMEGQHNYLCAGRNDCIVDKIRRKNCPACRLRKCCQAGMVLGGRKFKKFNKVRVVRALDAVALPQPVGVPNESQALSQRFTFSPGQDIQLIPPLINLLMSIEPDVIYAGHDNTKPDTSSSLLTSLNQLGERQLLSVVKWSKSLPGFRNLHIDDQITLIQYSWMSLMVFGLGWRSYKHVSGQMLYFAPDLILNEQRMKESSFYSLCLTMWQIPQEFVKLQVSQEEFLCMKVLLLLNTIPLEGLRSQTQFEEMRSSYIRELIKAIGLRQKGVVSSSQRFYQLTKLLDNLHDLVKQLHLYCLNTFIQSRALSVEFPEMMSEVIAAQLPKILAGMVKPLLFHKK
Thyrotropin receptor (Homo sapiens), sequence (P16473 whole entry, looked up): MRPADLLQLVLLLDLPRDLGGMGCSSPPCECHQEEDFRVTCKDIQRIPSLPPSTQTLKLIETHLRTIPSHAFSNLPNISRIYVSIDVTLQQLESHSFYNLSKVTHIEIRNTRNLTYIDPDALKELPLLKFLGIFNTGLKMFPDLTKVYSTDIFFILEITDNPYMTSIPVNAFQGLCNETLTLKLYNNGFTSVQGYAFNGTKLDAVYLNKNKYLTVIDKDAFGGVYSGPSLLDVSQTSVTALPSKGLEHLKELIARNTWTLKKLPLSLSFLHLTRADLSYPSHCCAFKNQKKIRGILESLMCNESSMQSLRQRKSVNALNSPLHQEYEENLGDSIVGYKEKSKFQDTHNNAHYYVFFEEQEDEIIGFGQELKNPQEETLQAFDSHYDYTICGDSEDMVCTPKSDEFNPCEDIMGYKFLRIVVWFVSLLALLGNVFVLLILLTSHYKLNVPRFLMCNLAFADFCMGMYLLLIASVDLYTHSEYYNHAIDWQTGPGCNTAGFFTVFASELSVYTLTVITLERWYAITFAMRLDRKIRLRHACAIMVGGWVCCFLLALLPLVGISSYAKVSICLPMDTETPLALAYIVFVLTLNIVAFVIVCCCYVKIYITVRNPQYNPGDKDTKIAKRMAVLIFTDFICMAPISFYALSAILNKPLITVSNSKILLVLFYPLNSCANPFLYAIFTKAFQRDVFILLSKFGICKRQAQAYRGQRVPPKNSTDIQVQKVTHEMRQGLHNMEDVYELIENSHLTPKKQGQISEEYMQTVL

With `Cc1ccc(OC(=O)CC(C)C)cc1`, the Potency result in [1], in [5], in [6] and in [8] was “inactive” throughout. In addition, the result in [2], in [3], in experiment [4], in [7] and in experiment [9] was inactive.

In the case of `CCCCN(CCCC)CCCCCCN(CCCC)CCCC`, the Potency entry in experiment [1], in experiment [5], in [6] and in experiment [8] was “inactive” each time. For the same molecule, the result in [2], in experiment [3], in experiment [4], in experiment [7], in experiment [9] and in experiment [10] was inactive.

Take `NS(=O)(=O)c1cc2c(cc1C(F)(F)F)NCNS2(=O)=O`: the Potency entry in experiment [1], in experiment [5], in [6] and in experiment [8] was “inactive” throughout. The molecule was called inactive in experiment [2], in experiment [3], in [4], in experiment [7] and in experiment [9].

As for `CC(=O)Nc1ccc(OCCOCCOc2ccc(NC(C)=O)cc2)cc1`, the Potency result in experiment [1], in experiment [5], in experiment [6] and in experiment [8] was “inactive” throughout. The molecule was classed as inactive in [2], in [3], in [4], in [7], in [9] and in [10].

Consider `CN1CCN(C(=O)C2CCCCC2)CC1`, for which the Potency result in [1], in [5], in experiment [6] and in experiment [8] was “inactive” in each case. Moreover, the molecule was classed as inactive in experiment [2], in experiment [3], in experiment [4], in experiment [7], in [9] and in [10].

As to `CCCCCCCCCCCCCC(=O)OCC`, the Potency entry in experiment [1], in [5], in [6] and in experiment [8] was “inactive” each time. For the same molecule, the molecule was called inactive in experiment [2], in experiment [3], in experiment [4], in experiment [7], in experiment [9] and in experiment [10].

On to `CC/C=C/CCCCCCCCCCOC(C)=O`, for which the Potency entry in experiment [1], in experiment [5], in experiment [6] and in experiment [8] was “inactive” each time. In addition, the result in experiment [2], in experiment [3], in [4], in experiment [7] and in [9] was inactive.

In the case of `CC(C)(C)c1ccc(C(=O)CCCCl)cc1`, in [1], the Potency is 7.5 µM (active). In addition, the molecule was classed as inactive in experiment [2], in experiment [3], in [4], in experiment [7] and in [9]. The Potency result in experiment [5], in [6] and in [8] was “inactive” in each case.

For the molecule `O=C(O)Cc1c(Cl)ccc(Cl)c1Cl`, the Potency entry in experiment [1], in experiment [5], in experiment [6] and in experiment [8] was “inactive” throughout. In addition, the molecule was classed as inactive in [2], in experiment [3], in [4], in experiment [7], in [9] and in [10].

Regarding `CCc1ccc(CC)cc1`, the Potency entry in [1], in experiment [5], in [6] and in experiment [8] was “inactive” throughout. The molecule was classed as inactive in experiment [2], in experiment [3], in experiment [4], in experiment [7] and in [9].

In the case of `CCOC(=O)CC(C(C)=O)C(C)=O`, the Potency entry in experiment [1], in experiment [5], in experiment [6] and in experiment [8] was “inactive” each time. The molecule was classed as inactive in experiment [2], in [3], in experiment [4], in experiment [7], in experiment [9] and in [10].

Take `Cc1cc(O)c(Cl)cc1C`: the Potency result in experiment [1], in experiment [5], in experiment [6] and in experiment [8] was “inactive” each time. Moreover, the molecule was classed as inactive in [2], in experiment [3], in experiment [4], in experiment [7], in [9] and in experiment [10].

For `CN(C)CCCN(C)C`, the activation in experiment [1] was -2.43% [at 8.39 µM]; in experiment [5] it was -0.0517% [at 8.39 µM]. Moreover, the cAMP activity change in [2] was 3.11% [at 8.39 µM]. For the same molecule, the activity change, negative = inhibition in experiment [3] was 4.29% [at 8.39 µM]; in experiment [6] it was 12.8% [at 8.39 µM]. For the same molecule, the activity change, negative = cytotoxicity was 0.833% [at 8.39 µM] in [4], 5.2% [at 8.39 µM] in [7], 1.47% [at 8.39 µM] in experiment [8] and 0.619% [at 6.97 µM] in [10]. In addition, the viability change, negative = cytotoxic in experiment [9] was -1.68% [at 6.97 µM].

As to `CCCCOCCCC`, the Potency result in [1], in experiment [5], in [6] and in experiment [8] was “inactive” each time. For the same molecule, the outcome in experiment [2], in experiment [3], in [4], in experiment [7], in [9] and in [10] was inactive.

As for `CCNC(=O)C(C)OC(=O)Nc1ccccc1` (stereo not given), the Potency result in [1], in experiment [5], in experiment [6] and in [8] was “inactive” throughout. Besides, the call in experiment [2], in [3], in [4], in experiment [9] and in experiment [10] was inactive.

For the molecule `CC(C)(C)C(=O)CCc1ccc(Cl)cc1`, the Potency result in experiment [1], in experiment [5], in [6] and in experiment [8] was “inactive” in each case. Moreover, the call in experiment [2], in [3], in [4], in experiment [9] and in experiment [10] was inactive.

On to `CCO[Si](CC(C)C)(OCC)OCC`, for which the Potency entry in experiment [1], in [5] and in experiment [6] was “inactive” throughout. Further, the result in experiment [2], in experiment [3], in experiment [4], in [9] and in [10] was inactive.

With `N#Cc1cc(NC(=O)C(=O)O)c(Cl)c(NC(=O)C(=O)O)c1`, the Potency result in [1], in experiment [5], in experiment [6] and in experiment [8] was “inactive” throughout. The molecule was called inactive in [2], in experiment [3], in experiment [4], in experiment [7], in [9] and in experiment [10].

As for `C[C@@H]1CCC[C@H](C)N1CCCC(O)(c1ccccc1)c1ccccn1` (stereo not given in full), the Potency result in [1], in experiment [5], in experiment [6] and in experiment [8] was “inactive” in each case. The outcome in [2], in experiment [3], in experiment [4], in [7], in experiment [9] and in experiment [10] was inactive.

Consider `CCCC(=O)OC`, for which the Potency result in [1], in experiment [5], in experiment [6] and in experiment [8] was “inactive” each time. For the same molecule, the outcome in experiment [2], in experiment [3], in [4], in experiment [9] and in experiment [10] was inactive.

Turning to `CC(=O)OC1CCC(C(C)(C)C)CC1` (stereo not given), the Potency entry in experiment [1], in experiment [5], in experiment [6] and in experiment [8] was “inactive” throughout. The call in experiment [2], in experiment [3], in [4], in experiment [7], in experiment [9] and in experiment [10] was inactive.

As for `Nc1cc(S(=O)(=O)O)ccc1O`, the Potency entry in experiment [1], in experiment [5], in experiment [6] and in experiment [8] was “inactive” each time. Also, the molecule was classed as inactive in experiment [2], in experiment [3], in experiment [4], in experiment [9] and in experiment [10].

As to `CCCCc1ccc(Cl)cc1`, the Potency entry in [1], in experiment [5], in [6] and in experiment [8] was “inactive” throughout. Also, the outcome in [2], in experiment [3], in experiment [4] and in [9] was inactive.

Take `CCCCC(CC)CCC(CC(C)C)OS(=O)(=O)O` (stereo not given): the Potency result in [1], in experiment [5], in [6] and in experiment [8] was “inactive” each time. Also, the outcome in experiment [2], in experiment [3], in experiment [4] and in [9] was inactive.
